Measured values published in PubChem BioAssay AID720597 (Broad Institute, 2013).
Measured potencies and affinities stand elsewhere. Unmarked numbers belong to inactive results.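 The calls were made as follows: active = fitted half-maximal dose no more than twice the top valid tested dose, for compounds that lower signal; inconclusive = fit invalid, or curve flat with activity between -70 and -30; inactive = potency past limit, curve flat within ±30, or signal increasing.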

molecular target: NAD-dependent protein deacylase sirtuin-5, mitochondrial (Homo sapiens) (UniProt Q9NXA8); experiment: SIRT5 deacylase inhibitors, dose response, biochemical, fluorescence imaging, cherry-pick, set 6 (AID 720597); conditions: Purified SirT5, succinyl-peptide-AMC/trypsin fluorescence; series mostly up to 15 µM; activity change, negative = inhibition: at the top concentration;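 also: lower AMC signal can also come from blocking the trypsin step; 0% = median of neutral control wells and -100% = median of positive control wells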
Sequence (Q9NXA8 whole entry, looked up): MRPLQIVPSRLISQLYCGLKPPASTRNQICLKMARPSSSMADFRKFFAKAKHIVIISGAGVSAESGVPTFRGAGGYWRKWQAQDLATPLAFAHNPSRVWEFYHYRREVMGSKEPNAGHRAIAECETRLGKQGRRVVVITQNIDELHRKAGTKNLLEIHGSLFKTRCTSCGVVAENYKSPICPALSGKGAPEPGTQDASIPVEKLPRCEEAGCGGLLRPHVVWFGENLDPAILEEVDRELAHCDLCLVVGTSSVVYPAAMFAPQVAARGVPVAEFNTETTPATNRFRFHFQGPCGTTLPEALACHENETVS

Compound	activity change, negative = inhibition [%]
C[C@@H]1CN([C@H](C)CO)C(=O)c2cccc(NC(=O)CCCCCC(=O)Nc3ccccc3N)c2O[C@H]1CN(C)Cc1ccc(Oc2ccccc2)cc1	-13
C[C@@H]1CN([C@@H](C)CO)C(=O)c2cccc(N(C)C)c2O[C@@H]1CN(C)Cc1ccccc1	35.5
COc1ccc(S(=O)(=O)N2CCCCN3[C@H](CO)[C@H](c4ccc(C#CC(C)C)cc4)[C@H]3C2)cc1	-7.12
COc1ccc(S(=O)(=O)N(C)C[C@@H]2OCCCC[C@H](C)Oc3ccc(NS(=O)(=O)c4ccc(F)cc4)cc3C(=O)N([C@H](C)CO)C[C@H]2C)cc1	13.5
CO[C@H]1CN(C)C(=O)c2cc(NC(=O)CC(F)(F)F)ccc2OC[C@@H](C)N(C(=O)C2CCCCC2)C[C@@H]1C	-13.9
C[C@@H]1CN([C@H](C)CO)S(=O)(=O)c2ccc(C#C[C@@H](C)O)cc2O[C@@H]1CN(C)Cc1ccc(-c2ccccc2)cc1	11.5
C[C@@H]1CN([C@@H](C)CO)S(=O)(=O)c2ccc(C3=CCCCC3)cc2O[C@@H]1CN(C)S(=O)(=O)c1ccc(F)cc1	-28.7
C[C@H](O)C#Cc1ccc2c(c1)O[C@@H](CN(C)Cc1ccc(-c3ccccc3)cc1)[C@@H](C)CN([C@H](C)CO)S2(=O)=O	10.3
COc1ccc(NC(=O)N(C)C[C@H]2Oc3ccc(NS(=O)(=O)c4ccc(F)cc4)cc3C(=O)N([C@@H](C)CO)C[C@@H]2C)cc1	30.1
COc1ccc(NC(=O)N(C)C[C@@H]2Oc3cc(C#CCC(C)C)ccc3S(=O)(=O)N([C@@H](C)CO)C[C@H]2C)cc1	1.47
CCNC(=O)C[C@H]1CC[C@H]2[C@@H](COc3ccc(NS(=O)(=O)c4ccccc4C)cc3C(=O)N2C)O1	-7.91
